TR SRC2 fluor cs: Total Fluorescence Counterscreen for Inhibitors of the Interaction of Thyroid Hormone Receptor and Steroid Receptor Coregulator 2. 0.29% of 280,000 active. Potency, µM (top dose mostly 106 µM). TRb/SRC2 Texas Red total fluorescence interference. AID 1479, 2009; active = well fitted curve in either direction with a large enough effect; inconclusive = small, poorly fitted or top-dose-only effect
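Flags fluorescent or light-absorbing compounds by total fluorescence, S + 2P, at 555 nm excitation and 632 nm emission. Mixture: 20 nM Texas Red SRC2 peptide, 0.6 uM human TRb LBD, 1 uM T3, 5% DMSO; compound exposure 5 h at ambient temperature.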
Tau fibril ThT: qHTS for Inhibitors of Tau Fibril Formation, Thioflavin T Binding | Potency, µM (doses to about 57.4 µM), actives largely listed as inhibitors | 2.1% of 270,000 active | AID 1460, 2008 | recombinant tau K18 P301L, heparin-induced fibrillization, ThT fluorescence; also: nearly all actives have a fitted effect of over 55% in size
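In this qHTS, human K18 P301L tau is incubated with compound and heparin for 6 hr at 37 C, and Thioflavin T fluorescence then reports fibril load.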
Tau fluor cs: Counterscreen qHTS for Inhibitors of Tau Fibril Formation, Fluorescence Polarization; tau K18 P301L Alexa594 fluorescence, heparin fibrillization; Potency, µM (titrated, usually from 57.7 µM); 0.93% of 280,000 active; also: nearly all actives have a fitted effect of over 55% in size
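Human tau K18 P301L (15 uM unlabeled, 0.24 uM Alexa 594-labeled) in 100 mM sodium acetate pH 7 with 20 uM heparin, 6 hr at 37 C. ThT 30 uM added, 1 hr ambient; Alexa 594 FP and total fluorescence read at 555/632 nm.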
TRb SRC2 PPI: qHTS for Inhibitors of the Interaction of Thyroid Hormone Receptor and Steroid Receptor Coregulator 2 | Potency, µM (series often up to 106 µM), most hits filed as inhibitors | TRbeta-SRC2 peptide binding, fluorescence polarization; receptor liganded with 1 µM T3 | 0.065% of 280,000 active; also: nearly all actives have a fitted effect of over 50% in size
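A fluorescence polarization screen tested compounds at multiple concentrations against complex formation between 0.6 uM TRb ligand-binding domain and 20 nM Texas Red SRC2 peptide, with 1 uM T3 present; readout after 5 hr.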
RGS12 GoLoco inh-1: qHTS Assay for Inhibitors of RGS12 GoLoco Motif Activity (Red Fluorophore) | Gai1:RGS12 GoLoco peptide FP, rhodamine, 10 min | Potency, µM (top dose mostly 61.6 µM), most hits filed as inhibitors | 0.44% of 230,000 active | AID 880, 2007; active = well fitted inhibition curve with a large enough effect, not every such curve was filed as active; inactive = no such curve, though single readings can be large or run the other way; also: nearly all actives have a fitted effect of over 30% in size
Tau fibril FP: qHTS for Inhibitors of Tau Fibril Formation, Fluorescence Polarization. Potency, µM (highest dose often 57.7 µM), actives largely listed as inhibitors. K18 P301L tau heparin fibrillization, Alexa594 FP, 6 h. AID 1468, 2008. 0.39% of 280,000 active. Microtubule-associated protein tau (Homo sapiens), P10636; also: nearly all actives have a fitted effect of over 55% in size
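Human tau K18 […] P301L fragment, 15 uM unlabeled plus 0.24 uM Alexa 594-labeled tau (final), with compound and 20 uM heparin in 100 mM sodium acetate pH 7; 6 hr at 37 C, then Alexa 594 FP read.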
RGS12 GoLoco inh-2: Confirmation qHTS Assay for Inhibitors of RGS12 GoLoco Motif Activity (Red Fluorophore) | shares compounds with RGS12 GoLoco inh-1 | Gai1/rhodamine-RGS12 GoLoco peptide fluorescence polarization | Potency, µM (top dose mostly 57.1 µM), actives largely listed as inhibitors | 50% of 110 active | AID 2390, 2010
Target sequence (O14924 whole entry, looked up): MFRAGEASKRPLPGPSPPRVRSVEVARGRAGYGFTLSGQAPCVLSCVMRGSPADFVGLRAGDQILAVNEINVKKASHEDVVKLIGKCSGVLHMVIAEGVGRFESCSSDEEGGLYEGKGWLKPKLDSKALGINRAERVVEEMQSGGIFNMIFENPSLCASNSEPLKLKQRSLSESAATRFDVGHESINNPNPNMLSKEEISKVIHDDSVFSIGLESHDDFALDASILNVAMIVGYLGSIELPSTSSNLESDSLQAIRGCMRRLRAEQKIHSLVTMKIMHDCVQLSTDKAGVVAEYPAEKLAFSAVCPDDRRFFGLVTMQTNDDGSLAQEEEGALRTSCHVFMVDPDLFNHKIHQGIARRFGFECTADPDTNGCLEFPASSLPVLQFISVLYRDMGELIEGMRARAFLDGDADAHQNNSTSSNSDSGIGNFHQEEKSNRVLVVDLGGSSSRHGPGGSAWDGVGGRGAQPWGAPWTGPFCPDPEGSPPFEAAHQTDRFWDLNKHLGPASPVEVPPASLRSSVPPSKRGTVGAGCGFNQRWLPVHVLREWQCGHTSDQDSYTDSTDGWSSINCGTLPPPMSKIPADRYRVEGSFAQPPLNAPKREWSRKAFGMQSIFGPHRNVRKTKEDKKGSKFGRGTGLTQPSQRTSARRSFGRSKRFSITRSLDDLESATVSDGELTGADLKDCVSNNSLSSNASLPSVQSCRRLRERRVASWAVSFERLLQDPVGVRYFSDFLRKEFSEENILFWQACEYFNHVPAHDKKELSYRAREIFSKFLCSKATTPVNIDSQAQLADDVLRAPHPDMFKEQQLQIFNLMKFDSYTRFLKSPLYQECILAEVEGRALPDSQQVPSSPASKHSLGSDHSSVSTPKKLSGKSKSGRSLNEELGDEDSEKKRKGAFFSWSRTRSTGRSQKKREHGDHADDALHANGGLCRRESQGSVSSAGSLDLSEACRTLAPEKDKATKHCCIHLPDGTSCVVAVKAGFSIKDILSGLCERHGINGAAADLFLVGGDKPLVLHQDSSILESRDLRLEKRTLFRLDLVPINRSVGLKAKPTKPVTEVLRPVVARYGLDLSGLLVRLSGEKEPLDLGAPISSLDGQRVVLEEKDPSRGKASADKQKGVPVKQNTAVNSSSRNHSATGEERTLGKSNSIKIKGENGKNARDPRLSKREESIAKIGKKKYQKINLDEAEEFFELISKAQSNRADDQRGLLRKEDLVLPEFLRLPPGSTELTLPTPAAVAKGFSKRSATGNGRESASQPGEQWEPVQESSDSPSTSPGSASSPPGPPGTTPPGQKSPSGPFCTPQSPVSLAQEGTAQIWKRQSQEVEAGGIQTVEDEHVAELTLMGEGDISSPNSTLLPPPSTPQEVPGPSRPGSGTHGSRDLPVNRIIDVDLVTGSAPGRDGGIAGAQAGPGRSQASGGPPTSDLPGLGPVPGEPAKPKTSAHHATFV
Hits are given with their value; n = inactive; u = inconclusive; x = no result given; ! = not active in a repeat; [ ] = another dose, or the depositor's remark. Most compounds without a hit are left out; they make up all but 3.2% or so of the library. Unless noted, calls follow the shape of the dose curve; as a rule, active = well fitted curve in the direction sought with a large enough effect; inconclusive = small, poorly fitted or top-dose-only effect, or another doubt; inactive = no such curve, though single readings can be large; an effect the other way counts as inactive or inconclusive.

SMILES	TR SRC2 fluor cs	Tau fibril ThT	Tau fluor cs	TRb SRC2 PPI	RGS12 GoLoco inh-1	Tau fibril FP	RGS12 GoLoco inh-2
CC[C@@]1(O)CC(O)c2c(cc3c(c2O)C(=O)c2c(O)ccc(O)c2C3=O)C1C(=O)OC (stereo partly drawn)	u	7.9µM	n	n	2.8µM	n	5µM
Oc1ccc2c3c1OC1C(O)CC[C@]4(O)C(C2)N(CC2CCC2)CC[C@]314 (stereo partly drawn)	n	n	n	n	28µM	n	n
O=C1NC(=O)C(=Cc2coc3ccccc3c2=O)C(=O)N1	n	u	n	n	n	u	x
COc1ccc2c(c1OC)C(=O)OC2C1c2cc3c(cc2CCN1C)OCO3 (stereo not drawn)	n	n	n	n	20µM!	n	n
CCCC[N+]12CCC(CC1)C(C(=O)c1cccs1)C2 (stereo not drawn)	n	n	n	n	6.3µM	n	16µM
CC(C)(C)OOC(C)(C)CCC(C)(C)OOC(C)(C)C	n	x	x	n	x	x	x
CCCCCCNC(=O)N[C@@H](Cc1ccc(O)cc1)C(=O)NCCC[C@H]1CN2C(=NC[C@H]2C)N1CC1CCC1	n	n	n	n	n	n	x
O=c1[nH]c(O)c(N=Nc2ccc(S(=O)(=O)N3CCOCC3)cc2)c(=O)[nH]1	n	u	n	n	n	n	x
CCC(CO)(C(=O)OC1C[N+]2(C)CCC1CC2)c1ccccc1 (stereo not drawn)	n	n	n	n	16µM	n	16µM
c1ccc2c(c1)oc1ccccc12	n	x	x	n	x	x	x

Screening data: PubChem BioAssay, National Center for Advancing Translational Sciences (NCATS)
